# Screening data as filed in PubChem.
# HT1080-NT tox: kills 2HG-producing HT-1080-NT fibrosarcoma cells; HT-1080-NT fibrosarcoma viability, CellTiter-Glo ATP luminescence, 48 h; Potency, µM (highest dose often 46.1 µM), inactives show top-dose activity, negative = less viability, hits mostly cytotoxic; 1.6% of 360,000 active;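 note: NT is the 2HG producing partner of a matched IDH1 knockdown line; 0% = DMSO-treated cells and -100% = media-only wells without cells; nearly all actives have a fitted effect of over 55% in size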
#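 A 48-hour cytotoxicity screen used HT-1080-NT cells plated 2 hours before compound delivery. ATP-based CellTiter-Glo luminescence measured viability, normalized to DMSO and no-cell controls.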
# TGFb SMAD3 inh: inhibitors of TGF-b signaling; HepG2 CAGA-GFP TGF-b/SMAD3 reporter, GFP fluorescence, 18 h; TGF-beta stimulated, 500 pg/mL final; Potency, µM (top dose mostly 46.1 µM), for the others: top-dose activity, negative = inhibition, most hits filed as inhibitors; 1.2% of 410,000 active; AID 588855; note: % is set by controls: 0 for no effect and ±100 for the full control effect; nearly all actives have a fitted effect of over 65% in size
#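 Read-out: total well GFP (ex488/em500-530) summed from mean per-cell fluorescence. Cells: HEPG2 CAGA-GFP, 1% FBS DMEM, 18 h at 37 degrees C with 500 pg/mL final TGF-beta. Unstimulated wells served as the full-inhibition control; stimulated DMSO wells = 0%.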
# TDP1 cell CPT: DT40-hTDP1 cell growth loss with CPT; chicken DT40 Tdp1-/-;hTDP1 cells + 20 nM CPT, ATP luminescence, 48 h; 12% of 420,000 active; AID 686979; Potency, µM (doses to about 46.2 µM), for inactives: top-dose activity change, negative = growth inhibition, usual class: inhibitors; note: % is set by controls: 0 for no effect and ±100 for the full control effect; nearly all actives have a fitted effect of over 55% in size
#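 Chicken DT40 Tdp1-/- cells complemented with human TDP1, 400 cells/well, exposed to compounds plus 20 nM camptothecin for at least 48 h at 37 C; viability read as ATP content by CellTiter-Glo luminescence.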
# TDP1 cell noCPT: qHTS for Inhibitors of human tyrosyl-DNA phosphodiesterase 1 (TDP1): qHTS in cells in absence of CPT; DT40 Tdp1-/- hTDP1 cells, no CPT, ATP luminescence, 48 h; Potency, µM (top dose mostly 46.2 µM), inactives show top-dose activity change, negative = growth inhibition, hits mostly inhibitors; 15% of 420,000 active; AID 686978, 2013; note: % is set by controls: 0 for no effect and ±100 for the full control effect; nearly all actives have a fitted effect of over 55% in size
#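 Growth kinetics read by CellTiter-Glo luminescence after ≥48 hr at 37 °C. Cells: DT40 Tdp1-/- stably carrying human TDP1, 400 per well, compound exposure in the absence of CPT (DMSO vehicle).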
# HT1080 IDH1KD tx: toxicity to HT-1080 IDH1 knockdown cells (counter line) | HT-1080 IDH1 knockdown viability, ATP luminescence, 48 h | Potency, µM (series often up to 46.1 µM), inactives show top-dose activity, negative = toxicity, most hits filed as cytotoxic | 2% of 360,000 active;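 note: 0% = DMSO wells and -100% = cell-free medium wells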
#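 HT-1080-IDH1KD cells (IDH1 knocked down), 750/well in RPMI with 5% FBS, treated with compound 48 h at 37 degrees C. Viability by CellTiter-Glo luminescence, normalised to DMSO and no-cell wells; concentration-response curves classed.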
# HepG2 tox: kills HepG2 cells in TGF-b inhibitor counter-screen; HepG2 CAGA-GFP viability, ATP luminescence, 18 h; Potency, µM (series often up to 46.1 µM), inactives show at the highest dose activity change, negative = cytotoxicity, most hits filed as cytotoxic; 0.76% of 410,000 active; AID 588856
#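 CellTiter-Glo luminescence gave cytotoxicity after 18 hours at 37 degrees C. The cells were HepG2 CAGA-GFP in 1% FBS DMEM, stimulated with 500 pg/mL TGF-beta after compound addition. %Activity was normalised to no-cell wells (complete cell-killing) and DMSO (no toxicity), and curves were fitted and classified.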
# An asterisk follows results filed as active; ? = inconclusive; / = not tested or not shown; ! = repeats disagree; [ ] = dose if it differs, or a comment. A selection: hits, their analogues and other compounds. The true share with any hit is near 17%. Calls come from the whole dose curve; as a rule, active = well fitted curve in the direction sought with a large enough effect; inconclusive = small, poorly fitted or top-dose-only effect, or another doubt; inactive = no such curve, though single readings can be large; an effect the other way counts as inactive or inconclusive. Potency is the fitted concentration of half-maximal effect.
SMILES,HT1080-NT tox,TGFb SMAD3 inh,TDP1 cell CPT,TDP1 cell noCPT,HT1080 IDH1KD tx,HepG2 tox
Cc1cccc(CN2CCN(C(=O)c3cccc4ccccc34)CC2)c1,0%,-18%,16µM*,?,-17%,5%
COc1cccc(CN2CCN(CC(=O)Nc3ccccc3Cl)CC2)c1,-6%,-6%,?,16µM*,-8%,-6%
COc1ccc(-c2nc(C#N)c(N3CCCCCC3)o2)cc1OC,-3%,-18%,15µM*,11µM*,-4%,3%
CN(C)CCCN(Cc1ccccc1)C(=S)NCc1ccccc1,-1%,12%,-25%,?,-8%,-9%
CCn1c(-c2ccc(C)cc2)nn(CC(=O)NCCc2ccccc2)c1=S,-14%,-17%,2.9µM*,2.9µM*,-22%,-3%
COc1ccc(CNC(=O)c2c3c(nc4ccccc24)C(=O)N(C2CCCCC2)C3)cc1,/,?,12µM*,15µM*,/,-26%
COC(=O)c1ccc(NC(=O)CSc2nc(=O)n3cccc(C)c3n2)cc1,-8%,-13%,18µM*,?,-3%,-22%
CCN1CCN(Cc2nc3c(c(=O)[nH]c(=O)n3C)n2Cc2ccccc2Cl)CC1,-3%,-9%,-10%,-16%,11%,-2%
CC(=O)Oc1oc(-c2ccccc2)nc1C=Nc1ccc(N(C)C)cc1,18%,0%,?,?,23%,-22%
Cc1ccc(S(=O)(=O)NNc2ccccc2)c(C)c1,-11%,-2%,?,18µM*,-4%,6%
CC(C)(CO)Nc1ncnc2onc(-c3ccc(F)cc3)c12,-15%,7%,-5%,-27%,-7%,4%
Cc1onc(-c2c(Cl)cccc2Cl)c1C(=O)Nc1nc(C(C)(C)C)cs1,?,?,?,23µM*,?,-48%
Cc1cccc(NC(=O)Cn2c(=O)n(Cc3ccc4c(c3)OCO4)c(=O)c3ccccc32)c1,/,-18%,?,?,/,-9%
C=CCC(O)(CC=C)CNC(=O)c1ccc(OC)c(OC2CCN(C(C)=O)CC2)c1,2%,16%,1%,19%,-1%,13%
CC(CN(C)C)CN1c2ccccc2S(=O)(=O)c2ccccc21 (configuration not stated),/,/,-3%,-11%,/,/
CCOC(=O)[C@]12CCCC=C1N(CCc1ccc(OC)c(OC)c1)C(=O)[C@H](CC(=O)NCCCN1CCCC1=O)C2,-7%,/,8%,1%,10%,/
COc1ccc(CN(C(=O)Cc2c[nH]c3ccccc23)C(C(=O)NC2CCCCC2)c2ccc(C)o2)cc1 (configuration not stated),-13%,?,?,18µM*,?,-30%
Cc1cccc(NC(=O)CSc2nnc(C)c(=O)n2N)c1,7%,26%,14%,-8%,8%,13%
Cc1ccc(NC(=O)CNC(=O)CN2C(=O)c3ccccc3C2=O)cc1,?,-6%,1%,-1%,6%,0%
O=C(COc1ccc(F)cc1)Nc1nc2c(s1)CCCC2,7%,3%,-80%,-65%,2%,-9%
CCCNc1nc2c(c(=O)n(C)c(=O)n2C)n1CCCc1ccccc1,4%,0%,13µM*,18µM*,-1%,-22%
CC(C)(C)c1ccc(C(=O)N2CCC(C(=O)NC3CCCCCC3)CC2)cc1,-26%,-3%,?,21µM*,-12%,-13%
CCOc1ccc(CCN2C(=O)C(=O)N([C@@H](Cc3ccccc3)CN3CCC[C@H]3CN3C(=O)C(=O)NC[C@@H]3Cc3ccccc3)C[C@@H]2Cc2ccccc2)cc1,?,/,?,23µM*,?,/
CC1(Cc2ccccc2Cl)C(=O)Nc2c(Cl)ccc(Cl)c21 (configuration not stated),?,?,?,?,?,-25%
Cc1cccc(C)c1NC(=O)CNC(=O)C(NC(=O)c1ccc(C(C)(C)C)cc1)C(C)C (configuration not stated),-7%,0%,?,21µM*,-4%,2%
SMILES,HT1080-NT tox,TGFb SMAD3 inh,TDP1 cell CPT,TDP1 cell noCPT,HT1080 IDH1KD tx,HepG2 tox
CC(=O)/C(N=Nc1cc2c(c([N+](=O)[O-])c1C)C(C)(C)CC2(C)C)=C(\C)O,12%,?,?,18µM*,14%,-12%
Cc1cc(-n2c(C)cc(C(=O)CN3C(=O)NC4(CCCCC4C)C3=O)c2C)no1 (configuration not stated),5%,4%,-19%,?,-3%,0%
CCCCCCc1ccc(N2C[C@H](C)[C@@H](CC(=O)NCc3ccccc3)C2=O)cc1,-10%,?,?,?,0%,11%
COc1cc(-c2cc(C)c3c(OC)ccc(OC)c3n2)cc2c1OCCN(Cc1cn(C)nc1C)C2,/,/,33%[9.04 µM],-22%,/,/
Cc1cccc(N2CCN(C(=O)c3ccc(NC4=NC5CS(=O)(=O)CC5S4)cc3)CC2C)c1 (configuration not stated),14%,1%,?,-23%,?,1%
CCCCCCn1cnc2c(c1=O)c1nc3ccccc3nc1n2/N=C/c1ccco1,11%,-1%,?,18µM*,1%,-11%
Cc1sc2nc(CSCC(=O)Nc3ccc(N4CCOCC4)cc3)[nH]c(=O)c2c1C,0%,1%,?,?,2%,-22%
CCN(CC)CCCNC(=O)c1ccc(S(=O)(=O)Nc2ccc(C)c(C)c2)cc1,-20%,6%,?,16µM*,-11%,-16%
c1ccc2c(c1)oc1c(-c3cccc4nccn34)cccc12,?,?,13µM*,?,?,-37%
N#Cc1ccccc1NC(=O)COC(=O)CCc1ccccc1,20%,0%,-2%,-7%,12%,1%
CCCCCSc1nc2c(cnn2-c2ccc(F)cc2)c(=O)[nH]1,27%,15%,?,23µM*,11%,-5%
COc1ccccc1C(CNc1ncnc2sc(C)c(C)c12)N(C)C (configuration not stated),-10%,0%,?,21µM*,-2%,1%
COC(=O)Cc1c(C)c2ccc(OC3CCCCC3=O)c(C)c2oc1=O (configuration not stated),-24%,?,?,18µM*,-13%,-42%
